Assay results reported in PubChem BioAssay (Tox21).
Results filed as inconclusive are left out. The source made the active and inactive calls. Unless noted, calls follow the shape of the dose curve; as a rule, active = well fitted curve in the direction sought with a large enough effect in the repeat runs; inconclusive = weak or mixed curves; inactive = no such curve, though single readings can be large; an effect the other way counts as inactive or inconclusive.

Legend:
[1] = qHTS assay to identify small molecule antagonists of the estrogen receptor alpha (ER-alpha) signaling pathway using the BG1 cell line in the presence of 0.1 nM 17-beta-estradiol - cell viability counter screen (AID 1259241); also: nearly all actives have a fitted effect of over 40% in size
Method in brief: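 VM7Luc4E2 cells (endogenous full-length ER-alpha, 4xERE-luciferase), cultured 5 days in charcoal-stripped serum, exposed to compounds with 0.1 nM 17beta-estradiol (final) for 22 hr at 37C. Viability read in same wells as live-cell protease fluorescence after 30 min.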

[2] = qHTS assay to identify small molecule antagonists of the androgen receptor (AR) signaling pathway using the MDA cell line in the presence of 0.5 nM R1881 - cell viability counter screen (AID 1259242); also: nearly all actives have a fitted effect of over 45% in size
Method in brief: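 Cytotoxicity toward MDA-kb2 cells is measured by CellTiter-Fluor live-cell protease fluorescence after 16 hr compound exposure at 37C in the presence of 0.5 nM R1881 stimulator.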

[3] = qHTS assay to identify small molecule phospholipidosis (PLD) inducers (AID 1259344; active = well fitted curve in the direction sought with a large enough effect; an effect the other way counts as inactive or inconclusive)
Method in brief: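 HepG2 cells grown on collagen I take up LipidTOX Red while exposed to compound for 24 h; after fixation they are imaged at 20x and pit metrics are extracted.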

[4] = qHTS assay to identify small molecule HDAC inhibitors (AID 1259364); also: nearly all actives have a fitted effect of over 45% in size; also: potency is read from the fitted curve at half-maximal effect; as to activity change, negative = inhibition: top concentration of the series differs between compounds
Method in brief: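 Homogeneous cell-based luminescent assay of endogenous class I/II HDAC activity; HCT-116 cells, 2 h compound exposure, 30 min HDAC-Glo development at RT.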

[5] = qHTS assay to identify small molecule HDAC inhibitors - cell viability counter screen (AID 1259365); also: series mostly up to about 92 µM; nearly all actives have a fitted effect of over 50% in size
Method in brief: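 Wild-type HCT-116 cells, 1,500/well, cultured overnight, then compound-treated 2 h at 37 C. Viability measured as ATP luminescence with CellTiter-Glo after 30 min at room temperature.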

[6] = qHTS assay to identify small molecule agonists of the sonic hedgehog signaling (Shh) pathway - cell viability counter screen (AID 1259366); also: nearly all actives have a fitted effect of over 50% in size; also: potency is read from the fitted curve at half-maximal effect
Method in brief: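 NIH/3T3-derived Gli1-Luc reporter cells, 2,000 per well, received compound after 4 h and were treated about 23 h at 37C. Viability measured in the same wells by CellTiter-Fluor fluorescence after 1 h.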

[7] = qHTS assay to identify small molecule antagonists of the sonic hedgehog signaling (Shh) pathway - cell viability counter screen (AID 1259367); also: nearly all actives have a fitted effect of over 55% in size; also: potency is read from the fitted curve at half-maximal effect
Method in brief: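 After a 4 hr settling period, 3T3 Gli1-Luc cells were treated with DMSO-dissolved chemicals and conditioned medium, kept 24 hr at 37C in 5% CO2, and assayed for viability by CellTiter-Fluor fluorescence following 1 hr reagent incubation.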

[8] = qHTS assay to identify small molecule agonists of the sonic hedgehog signaling (Shh) pathway (AID 1259368; calls by dose curve;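 also: NIH/3T3-derived 3T3Gli1-Luc cells carrying a stable Gli1-driven firefly luciferase reporter; series mostly up to about 92 µM; nearly all actives have a fitted effect of over 15% in size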)
Method in brief: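 Steps: seed 3T3 Gli1-Luc cells, incubate 4 hr at 37 C, pin-transfer compounds in DMSO alongside a positive control, incubate 24 hr, add luciferase detection reagent, wait 30 min at room temperature, read luminescence.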

[9] = target: Estrogen receptor (Homo sapiens) (UniProt P03372); experiment: qHTS assay to identify small molecule antagonists of the estrogen receptor alpha (ER-alpha) signaling pathway using the BG1 cell line in the presence of 0.1 nM 17-beta-estradiol (AID 1259244); also: nearly all actives have a fitted effect of over 50% in size
Estrogen receptor (Homo sapiens), sequence (P03372 whole entry, looked up): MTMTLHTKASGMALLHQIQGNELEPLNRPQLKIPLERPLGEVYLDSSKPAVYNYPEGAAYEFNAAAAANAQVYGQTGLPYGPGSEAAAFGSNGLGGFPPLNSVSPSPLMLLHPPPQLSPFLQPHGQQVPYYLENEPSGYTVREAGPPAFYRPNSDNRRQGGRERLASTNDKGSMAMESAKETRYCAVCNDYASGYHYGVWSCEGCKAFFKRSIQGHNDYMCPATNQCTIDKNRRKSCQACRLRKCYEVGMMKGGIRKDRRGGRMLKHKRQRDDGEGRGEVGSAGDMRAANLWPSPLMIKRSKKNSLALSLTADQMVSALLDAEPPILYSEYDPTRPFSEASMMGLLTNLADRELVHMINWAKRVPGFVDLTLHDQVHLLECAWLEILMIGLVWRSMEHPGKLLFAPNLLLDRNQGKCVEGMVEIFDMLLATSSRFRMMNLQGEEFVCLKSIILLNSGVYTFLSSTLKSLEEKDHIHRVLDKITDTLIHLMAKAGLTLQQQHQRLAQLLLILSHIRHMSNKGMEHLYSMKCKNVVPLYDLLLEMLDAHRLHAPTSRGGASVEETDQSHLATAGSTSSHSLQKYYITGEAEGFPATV
Method in brief: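 After 5 days in hormone-depleted medium (charcoal-stripped serum, no phenol red), VM7Luc4E2 cells were seeded, incubated 24 h, then co-treated with compound and 0.1 nM (final) estradiol for 22 h before luminescence detection.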
% is scaled to controls: 0 for no effect and ±100 for the full control effect.

CCC(C)(CN(C)C)OC(=O)c1ccccc1 (stereo not drawn)
inactive: outcome [1] | outcome [2] | outcome [3] | Potency [4] | outcome [5] | Potency [6] | Potency [7] | outcome [8]

CC[N+](CC)(CC(=O)Nc1c(C)cccc1C)Cc1ccccc1 (tested in a mixture with another compound)
inactive: outcome [1] | outcome [2] | Potency [4] | outcome [5] | Potency [6] | Potency [7] | outcome [8]

CN1CCN(c2cc3c(nn2)Oc2ccccc2N3C)CC1
inactive: activity change, negative = cytotoxicity [1] -8.18% [at 19 µM] | viability change, negative = cytotoxic [2] 0.195% [at 19 µM] | outcome [3] | activity change, negative = cytotoxicity [5] 2.56% [at 19 µM] | viability change, negative = cytotoxic [6] 8.2% [at 19 µM] | viability change, negative = cytotoxic [7] 0.668% [at 19 µM] | activity change [8] 5.44% [at 18.9 µM]
active: Potency [4] 4.61 µM

NC(=O)N1c2ccccc2CC(=O)c2ccccc21
inactive: outcome [1] | outcome [2] | outcome [3] | Potency [4] | outcome [5] | Potency [6] | Potency [7] | outcome [8]

CC(=O)Nc1ccc(OCC(O)CNC(C)C)cc1 (stereo not drawn)
inactive: outcome [1] | outcome [2] | outcome [3] | Potency [4] | Potency [6] | Potency [7] | outcome [8]

NCCCC(N)(C(=O)O)C(F)F (stereo not drawn)
inactive: outcome [1] | outcome [2] | outcome [3] | Potency [4] | outcome [5] | Potency [6] | Potency [7] | outcome [8]

C[C@@H]1CCC[C@H](C)N1
inactive: outcome [1] | outcome [2] | outcome [3] | Potency [4] | Potency [6] | Potency [7] | outcome [8]

CC(C(=O)O)c1cccc(Oc2ccccc2)c1 (stereo not drawn)
inactive: outcome [1] | outcome [2] | outcome [3] | Potency [4] | outcome [5] | Potency [6] | Potency [7] | outcome [8]

NC(N)=NCCN1CCCCCCC1
inactive: activity change, negative = cytotoxicity [1] -0.721% [at 0.349 µM] | viability change, negative = cytotoxic [2] 1.84% [at 0.349 µM] | outcome [3] | activity change, negative = inhibition [4] -1.37% [at 0.349 µM] | activity change, negative = cytotoxicity [5] -1.69% [at 0.349 µM] | viability change, negative = cytotoxic [6] -1.53% [at 0.349 µM] | viability change, negative = cytotoxic [7] 3.04% [at 0.349 µM] | activity change [8] -0.0353% [at 0.349 µM]

CCCc1ncc(C[n+]2ccccc2C)c(N)n1
inactive: outcome [1] | outcome [2] | outcome [3] | Potency [4] | outcome [5] | Potency [6] | Potency [7] | outcome [8]

C[N+]1(CC2COC(c3ccccc3)(c3ccccc3)O2)CCCCC1 (stereo not drawn)
inactive: activity change, negative = cytotoxicity [1] 0.56% [at 19 µM] | viability change, negative = cytotoxic [2] 1.83% [at 19 µM] | outcome [3] | activity change, negative = inhibition [4] 0.669% [at 19 µM] | activity change, negative = cytotoxicity [5] 0.214% [at 19 µM] | viability change, negative = cytotoxic [6] 9.08% [at 19 µM] | viability change, negative = cytotoxic [7] 14.2% [at 19 µM] | activity change [8] 0.753% [at 18.9 µM]

NC(=O)Cc1cccc2ccccc12
inactive: outcome [1] | outcome [2] | Potency [4] | outcome [5] | Potency [6] | Potency [7] | outcome [8]

Cc1ccccc1N=C(N)N=C(N)N
inactive: outcome [1] | outcome [2] | Potency [4] | outcome [5] | Potency [6] | Potency [7] | outcome [8]

Nc1ccncc1N
inactive: outcome [1] | outcome [2] | outcome [3] | Potency [4] | outcome [5] | Potency [6] | Potency [7] | outcome [8]

C[N+]12CCC(CC1)C(OC(=O)C(O)(c1ccccc1)c1ccccc1)C2 (stereo not drawn)
inactive: outcome [1] | outcome [2] | outcome [3] | Potency [4] | outcome [5] | Potency [6] | Potency [7] | outcome [8]

C=C(C)C(=O)OCCOCCOCCOCCOC(=O)C(=C)C
inactive: outcome [1] | outcome [2] | Potency [4] | outcome [5] | Potency [6] | Potency [7] | outcome [8]

CC(=O)OCC(=O)[C@@]1(O)[C@H](C)C[C@H]2[C@@H]3CCC4=CC(=O)C=C[C@]4(C)[C@@]3(F)[C@@H](O)C[C@@]21C
inactive: outcome [1] | outcome [2] | outcome [3] | Potency [4] | outcome [5] | Potency [6] | Potency [7] | outcome [8]

O=S(=O)(O)c1cccc2c(S(=O)(=O)O)cccc12
inactive: outcome [1] | outcome [2] | Potency [4] | outcome [5] | Potency [6] | Potency [7] | outcome [8]

O=Cc1cccc(Br)c1
inactive: outcome [1] | outcome [2] | Potency [4] | outcome [5] | Potency [6] | Potency [7] | outcome [8]

c1ccc(CCc2ccccc2)cc1
inactive: outcome [1] | outcome [2] | Potency [4] | outcome [5] | Potency [6] | Potency [7] | outcome [8]

CC1=NN(c2cc(S(=O)(=O)O)ccc2Cl)C(=O)C1N=Nc1ccccc1 (stereo not drawn)
active: Potency [6] 13.7 µM | Potency [7] 27.3 µM
inactive: outcome [9] | Potency [4] | outcome [5] | outcome [8]

CCOc1ccccc1OCC
inactive: outcome [1] | outcome [2] | Potency [4] | outcome [5] | Potency [6] | Potency [7] | outcome [8]

[Ca+2]
inactive: outcome [1] | outcome [2] | Potency [4] | outcome [5] | Potency [6] | Potency [7] | outcome [8]

CCCCOCCOC(=O)CCCCCCCCC(=O)OCCOCCCC
inactive: outcome [1] | outcome [2] | Potency [4] | outcome [5] | Potency [6] | outcome [8]

O=C1c2ccccc2C(=O)c2cc(O)ccc21
active: Potency [4] 7.7 µM
inactive: outcome [1] | outcome [2] | outcome [5] | Potency [6] | Potency [7] | outcome [8]

O=C1CCCCCCCCCCCCCCO1
inactive: outcome [1] | outcome [2] | Potency [4] | outcome [5] | Potency [6] | Potency [7] | outcome [8]

CCCCCCC#CC(=O)OC
inactive: outcome [1] | outcome [2] | Potency [4] | outcome [5] | Potency [6] | Potency [7] | outcome [8]
